By AC50 is commonly meant the concentration at which the activity in the assay is half-maximal.

SMILES strings stand for the structures. Active and inactive are the calls of the source. Rule for the calls: active = hit-call score of the fitted dose curve at least 0.9, where 1 is the maximum; inactive = score below 0.9.

Experimental findings from PubChem BioAssay (EPA / NIEHS) are described below.

The nature of the test: APR_HepG2_MitoMembPot_72hr: Apredica 72-hour HepG2 Assay for Mitochondrial Membrane Potential (AID 2282917). As to conditions: imaging, actives raise or lower the signal. The protocol:
APR_HepG2_72hr is a cell-based, multiplexed-readout assay that uses HepG2, a human liver cell line, with measurements taken at 72 hours after chemical dosing in a 384-well plate.APR_HepG2_MitoMembPot_72hr is one of 10 assay component(s) measured or calculated from the APR_HepG2_72hr assay. It is designed to make measurements of dye binding, a form of membrane potential reporter, as detected with fluorescence intensity signals by HCS Fluorescent Imaging technology.Data from the assay component APR_HepG2_MitoMembPot_72hr was analyzed into 1 assay endpoint. This assay endpoint, APR_HepG2_MitoMembPot_72hr, was analyzed with bidirectional fitting relative to DMSO as the negative control and baseline of activity. Using a type of membrane potential reporter, gain or loss-of-signal activity can be used to understand changes in the signaling. Furthermore, this assay endpoint can be referred to as a primary readout, because this assay has produced multiple assay endpoints where this one serves a signaling function. To generalize the intended target to other relatable targets, this assay endpoint is annotated to the cell morphology intended target family, where the subfamily is organelle conformation.
Cells were treated with dimethyl sulfoxide (DMSO) as a solvent control at a final concentration of 0.5% v/v or with compounds in DMSO with a resulting final DMSO concentration of 0.5% v/v. Compound treatment was done at concentrations of 0.39, 0.78, 1.56, 3.12, 6.24, 12.5, 25, 50, 100, and 200 uM in duplicate on each plate. Cells were treated with compounds for 1, 24, or 72 hr. Carbonyl […] m-chloro-phenylhydrazone (CCCP) and taxol were used as positive controls for mitochondrial function and cytoskeletal stability, respectively; DMSO served as the negative control for this experiment. Cells were fixed by the direct addition of 50 uL formaldehyde in Hank's Balanced Salt Solution (HBSS) to a final concentration of 3.7%. After incubation in the fixation medium for 30 min at room temperature (293-298 K), cells were rinsed twice with HBSS and treated with cell permeabilization buffer (16 uL of 0.5% Triton X-100) for 10 min at room temperature (293-298 K) before labeling. For mitochondrial membrane potential and mitochondrial measurements, pre-fixed cells were incubated with 50 uL of MitoTracker Red CMXRos (Invitrogen) at a concentration of 250 nM for 30 min before fixation. In the remaining cases, post-fixed cells were labeled by incubation with a multiplexed mixture of primary antibodies in HBSS for 60 min at room temperature (293-298 K) to detect immunoreactivity of c-Jun (1:500), phospho-histone H3 (1:100), phospho-histone H2A.x (1:200), p53 (1:400), alpha-tubulin (1:200) and Hoechst 33342 (2 ug/mL). Cells were labeled for multiplexed imaging on two separate plates: a) Hoechst 33342, MitoTracker Red, phospho-histone H3, and alpha-tubulin, and b) Hoechst 33342, phospho-histone H2A.x, and c-Jun. A final rinse with HBSS (50 uL) was performed before analysis. The primary and secondary antibodies for the proteins were phospho-histone H3 (rabbit anti-phospho-histone H3 and FITC-donkey anti-rabbit IgG), phospho-histone H2A.x (mouse anti-phospho-histone H2A.x and FITC-donkey anti-mouse IgG), c-Jun (rabbit anti-phospho-c-Jun and Cy3-donkey anti-rabbit IgG), p53 (sheep anti-p53 and Cy5-donkey anti-sheep IgG), alpha-tubulin (mouse anti-alpha-tubulin and Cy5-donkey anti-mouse IgG). These antibodies are available as the CellCiphr HepG2 assay kit (Millipore).Digital images of each well were captured using a Cellomics ArrayScan VTI (Thermo Scientific Cellomics) (0.8 NA objective, 0.63x optical coupler, and XF-93 filter set) at 20x magnification. The images were acquired using the autofocus feature of the ArrayScan instrument, which entails the following steps. First, the camera focuses on channel 1 (Hoechst 33342), where nuclei are identified. Second, a Z offset of 1 um is used for capturing mitochondria (MitoTracker Red). […]
For `CC[C@H](NC(=O)c1cc(F)ccc1NS(=O)(=O)c1cccc2cccnc12)c1ccccc1`, the outcome was inactive. Regarding `O=C=NCCCCCCN=C=O`, the compound was called inactive. Turning to `Oc1ccccc1`, the result was inactive. In the case of `OCCO`, the call was inactive.

For the compound `CCOC(=O)O[C@H](C)OC(=O)c1ccc2c(c1)cc(C(=O)NC1CCN(C(C)C)CC1)n2Cc1cc(-c2ccc(Cl)s2)on1`, the result was inactive.

For the compound `O=C(OCCCCCCOC(=O)c1ccccc1)c1ccccc1`, the result was inactive. As for `CCCCOC(=O)CC(CC(=O)OCCCC)(OC(C)=O)C(=O)OCCCC`, the outcome was inactive. Still for that read-out and setting: with `CCCCCCCCOc1ccc(C(=O)c2ccccc2)c(O)c1` the entry was “inactive”. Regarding `O=C1O[C@H]([C@@H](O)CO)C(O)=C1O`, the outcome was inactive. For the compound `Cc1ccc(C(C)C)cc1`, the compound was classed as inactive.

Turning to `O=c1[nH]sc2ccccc12`, the AC50 was 107 µM (active). On to `c1ccc2n[nH]nc2c1`, for which the compound was classed as inactive. As for `CN(C[C@@H](CC[N+]12CCC(C3CCCCC3)(CC1)CC2)c1ccc(Cl)c(Cl)c1)C(=O)c1cc(C(F)(F)F)cc(C(F)(F)F)c1`, the half-maximal activity concentration (AC50) is 47.8 µM (active).

As for `O=C(Nc1ccc(Cl)cc1)Nc1ccc(Cl)c(Cl)c1`, the AC50 was 56.3 µM (active). For `CC(=O)N1CCN(c2ccc(OC[C@H]3CO[C@](Cn4ccnc4)(c4ccc(Cl)cc4Cl)O3)cc2)CC1`, the outcome was inactive. In the case of `CCCCCCCCOC(=O)c1cc(O)c(O)c(O)c1`, the AC50 is 23.8 µM (active). Consider `CC(C)(C)c1csc(-c2cc3cc(OCc4ccccc4CC(=O)O)ccc3o2)n1`, for which the call was inactive. Same read-out and setting: the value for `C[C@]12CC[C@@H]3c4ccc(O)cc4CC[C@H]3[C@@H]1CCC2=O` was “inactive”.

Consider `O=c1c(-c2ccc(O)cc2)coc2cc(O)cc(O)c12`, for which the AC50 was 57 µM (active).

With `CN1C(=O)N(c2ccccc2Br)Cc2cnc(Nc3ccc4c(c3)OCC(CO)O4)nc21` (stereo not given), the outcome was inactive. As for `CC1(C)NC(=O)N(c2ccc([N+](=O)[O-])c(C(F)(F)F)c2)C1=O`, the compound was classed as inactive. As for `O=c1ccc2ccccc2o1`, the AC50 was 100 µM (active).

Turning to `O=C(O)Cn1c(=O)n(Cc2ccc(Br)cc2F)c(=O)c2ccc(Cl)cc21`, the compound was classed as inactive. With `CN(C)C(=O)C1(N2CCCCC2)CCN(CC[C@@]2(c3ccc(Cl)c(Cl)c3)CN(C(=O)c3ccccc3)CCO2)CC1`, the result was inactive.

Regarding `O=C1CCC(C2CCCCC2)CC1`, the compound was called inactive. As to `O=C1c2ccccc2C(=O)N1CCc1noc(-c2ccc(CN3CCCCCC3)s2)n1`, the outcome was inactive. As for `CCN(Cc1cccnc1)C(=O)c1cccc(Cl)c1[C@]1(C)C(=O)N(Cc2ccc(OC)cc2OC)c2ccc(Cl)cc21`, the outcome was inactive. In the case of `CCCCCCCCCCCO`, the outcome was inactive. As for `COc1ccc2cc(S(=O)(=O)N[C@H](CC(=O)N[C@H](Cc3ccc(CN4[C@H](C)CCC[C@@H]4C)cc3)C(=O)N(C)C(C)C)c3ccc4c(c3)OCO4)ccc2c1`, the call was inactive. With `CCCC(=O)OCCC(C)C`, the compound was classed as inactive. As to `CO[C@H]1/C=C/O[C@@]2(C)Oc3c(C)c(O)c4c(O)c(c(/C=N/N5CCN(C)CC5)c(O)c4c3C2=O)NC(=O)/C(C)=C\C=C\[C@H](C)[C@H](O)[C@@H](C)[C@@H](O)[C@@H](C)[C@H](OC(C)=O)[C@@H]1C`, the compound was classed as inactive. `Clc1ccccc1C(c1ccccc1)(c1ccccc1)n1ccnc1`: the outcome was inactive. Regarding `c1ccc2ccccc2c1`, the compound was called inactive.

As for `CCCCOC(=O)c1ccc(O)cc1`, the outcome was inactive. Regarding `CCO[Si](CCCNC(N)=O)(OCC)OCC`, the compound was called inactive. For the compound `O=C(O)c1ccccc1C(=O)OCc1ccccc1`, the compound was classed as inactive. For `O=CCCCC=O`, the compound was classed as inactive. For `CCN(CC)C(=O)c1cc(S(=O)(=O)Cc2ccccc2)c(N2CCC(c3ccccc3)CC2)cc1N(CC)CCN(C)C`, the AC50 is 1.88 µM (active). As to `CCCCCCCCCC(=O)O`, the result was inactive. Still for that read-out and setting: with `Cc1cc(F)ccc1-c1cc(N2CC[C@@H](O)[C@H]2CO)ncc1N(C)C(=O)C(C)(C)c1cc(C(F)(F)F)cc(C(F)(F)F)c1` the entry was “inactive”.
